About 7,900 targets were measured; listed, in parts, are those with a hit and a random draw of the rest. About 0.6% of all pairs of compound and target were hits. A number with no mark means an inactive call.
Tests used:
Assay in all cases: log2 fold change, soluble protein after heating vs DMSO (PISA); higher = thermal stabilisation; K562 cells, 10 uM, 30 min; active = over 0.2 and 3.5 SD of the protein, either way, in both replicates (recomputed)
Nexturastat A = compound: CCCCN(Cc1ccc(C(=O)NO)cc1)C(=O)Nc1ccccc1 [Nexturastat A]
Outline: (§1)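 K562 cells at 2×10^6 cells/mL were treated for 30 min with 10 μM compound, and aliquots were heated for 3 min over 48°C-58°C before pooling. Extraction used PBS with 0.5% NP-40 at 4°C, and soluble protein was the supernatant after 21,000xg for 90 min, measured by TMTpro 16plex LC-MS/MS with channel sums equalised. Thermal stability values, relative to control samples and from duplicates, are log2 fold changes.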

barasertib = compound: CCN(CCCOc1ccc2c(Nc3cc(CC(=O)Nc4cccc(F)c4)[nH]n3)ncnc2c1)CCOP(=O)(O)O [barasertib]
Outline: as §1

[1] = compound: CCCc1cc(C)[nH]c(=O)c1CNC(=O)c1cc(-c2ccnc(N3CCN(C)CC3)c2)cc2c1cnn2C(C)C
Outline: as §1

[2] = compound: CC1=C(C=C(C=C1)NC(=O)C2=CC(=CC=C2)C(C)(C)C#N)NC3=CC4=C(C=C3)N=CN(C4=O)C
Outline: as §1

[3] = compound: CC1=CC=C(C=C1)SC2=C3C=C(SC3=CN=C2)C(=O)N
Outline: as §1

[4] = compound: CC1=NC(=CC=C1)C2=C(N=C(N2)C(C)(C)C)C3=CC4=NC=CN=C4C=C3
Outline: as §1

[5] = compound: CCCS(=O)(=O)Nc1ccc(F)c(C(=O)c2c[nH]c3ncc(Cl)cc23)c1F
Outline: as §1

givinostat = compound: CCN(CC)Cc1ccc2cc(COC(=O)Nc3ccc(C(=O)NO)cc3)ccc2c1 [givinostat]
Outline: as §1

vemurafenib = compound: CCCS(=O)(=O)Nc1ccc(F)c(C(=O)c2c[nH]c3ncc(-c4ccc(Cl)cc4)cc23)c1F [vemurafenib]
Outline: as §1

[6] = compound: CC1=C(C=C(C=C1)NC(=O)C2=CC(=CC=C2)N(C)C)NC(=O)C3=CC=C(C=C3)O
Outline: as §1

Chain of UniProt P0CG12 (P0CG12 whole entry, looked up): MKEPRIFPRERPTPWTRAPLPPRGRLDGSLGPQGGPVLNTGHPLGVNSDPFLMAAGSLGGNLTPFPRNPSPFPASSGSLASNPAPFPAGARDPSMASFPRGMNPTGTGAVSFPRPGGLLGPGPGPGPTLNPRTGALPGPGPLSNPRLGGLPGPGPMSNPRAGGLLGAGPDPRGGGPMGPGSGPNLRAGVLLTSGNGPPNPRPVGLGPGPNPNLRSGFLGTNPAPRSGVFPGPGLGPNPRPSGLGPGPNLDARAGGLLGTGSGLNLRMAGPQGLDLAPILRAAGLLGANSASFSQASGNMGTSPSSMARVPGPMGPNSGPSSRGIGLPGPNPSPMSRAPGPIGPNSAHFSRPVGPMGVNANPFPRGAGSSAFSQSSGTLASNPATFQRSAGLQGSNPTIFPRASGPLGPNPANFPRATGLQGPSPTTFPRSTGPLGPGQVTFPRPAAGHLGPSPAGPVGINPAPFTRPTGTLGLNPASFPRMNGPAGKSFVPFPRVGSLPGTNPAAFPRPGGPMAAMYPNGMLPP
Chain of UniProt Q16531 (Q16531 whole entry, looked up): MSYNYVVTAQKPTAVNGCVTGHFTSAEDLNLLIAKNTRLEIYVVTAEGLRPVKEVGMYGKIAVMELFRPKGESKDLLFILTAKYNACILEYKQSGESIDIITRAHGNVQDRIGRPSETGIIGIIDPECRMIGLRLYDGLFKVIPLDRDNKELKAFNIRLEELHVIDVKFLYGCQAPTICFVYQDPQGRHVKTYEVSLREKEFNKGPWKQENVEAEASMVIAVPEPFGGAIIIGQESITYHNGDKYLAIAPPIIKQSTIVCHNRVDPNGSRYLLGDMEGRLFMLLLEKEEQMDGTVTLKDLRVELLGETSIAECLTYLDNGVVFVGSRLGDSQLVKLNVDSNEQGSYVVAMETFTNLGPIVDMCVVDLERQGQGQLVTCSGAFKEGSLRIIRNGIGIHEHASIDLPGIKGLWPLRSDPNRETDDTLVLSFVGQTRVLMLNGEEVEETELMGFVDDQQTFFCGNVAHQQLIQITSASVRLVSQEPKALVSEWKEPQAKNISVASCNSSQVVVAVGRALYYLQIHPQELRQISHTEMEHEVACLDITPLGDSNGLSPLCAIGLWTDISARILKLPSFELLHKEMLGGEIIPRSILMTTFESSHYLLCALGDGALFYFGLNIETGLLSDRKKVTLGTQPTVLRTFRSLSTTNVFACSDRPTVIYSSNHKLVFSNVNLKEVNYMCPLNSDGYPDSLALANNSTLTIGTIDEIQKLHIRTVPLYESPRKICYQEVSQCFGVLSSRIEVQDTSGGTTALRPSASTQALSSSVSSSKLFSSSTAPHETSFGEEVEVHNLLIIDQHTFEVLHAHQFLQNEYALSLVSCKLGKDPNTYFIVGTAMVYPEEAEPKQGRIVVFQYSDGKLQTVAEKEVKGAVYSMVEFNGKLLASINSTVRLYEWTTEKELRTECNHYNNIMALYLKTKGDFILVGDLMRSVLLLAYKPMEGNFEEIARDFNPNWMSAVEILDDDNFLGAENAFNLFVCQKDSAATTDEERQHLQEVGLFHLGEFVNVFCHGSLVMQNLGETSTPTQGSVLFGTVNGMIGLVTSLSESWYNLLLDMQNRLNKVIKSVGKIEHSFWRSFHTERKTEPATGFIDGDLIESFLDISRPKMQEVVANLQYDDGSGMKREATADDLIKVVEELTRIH
Chain of UniProt Q9H777 (Q9H777 whole entry, looked up): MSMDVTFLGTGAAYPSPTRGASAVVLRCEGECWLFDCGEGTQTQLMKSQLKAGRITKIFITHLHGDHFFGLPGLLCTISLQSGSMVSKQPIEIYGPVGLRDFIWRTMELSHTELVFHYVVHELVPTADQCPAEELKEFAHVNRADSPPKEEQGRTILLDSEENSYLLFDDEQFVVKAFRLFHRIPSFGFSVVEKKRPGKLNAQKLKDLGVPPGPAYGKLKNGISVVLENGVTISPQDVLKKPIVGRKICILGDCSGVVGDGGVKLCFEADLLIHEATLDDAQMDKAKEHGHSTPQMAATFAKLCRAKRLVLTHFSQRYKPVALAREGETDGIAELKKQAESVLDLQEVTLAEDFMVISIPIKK
Chain of UniProt Q96C92 (Q96C92 whole entry, looked up): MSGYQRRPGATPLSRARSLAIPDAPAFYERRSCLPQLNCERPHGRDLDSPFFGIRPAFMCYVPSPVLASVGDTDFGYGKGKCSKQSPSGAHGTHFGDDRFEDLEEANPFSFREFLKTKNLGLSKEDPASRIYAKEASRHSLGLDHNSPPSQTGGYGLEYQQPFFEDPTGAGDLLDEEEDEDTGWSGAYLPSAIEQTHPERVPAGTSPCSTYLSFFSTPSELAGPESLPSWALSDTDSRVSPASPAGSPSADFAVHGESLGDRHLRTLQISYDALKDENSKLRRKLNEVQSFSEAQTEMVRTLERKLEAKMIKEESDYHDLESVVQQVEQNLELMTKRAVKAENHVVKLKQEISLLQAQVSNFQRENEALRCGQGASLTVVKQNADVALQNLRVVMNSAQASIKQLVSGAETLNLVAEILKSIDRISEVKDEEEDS
Chain of UniProt O15121 (O15121 whole entry, looked up): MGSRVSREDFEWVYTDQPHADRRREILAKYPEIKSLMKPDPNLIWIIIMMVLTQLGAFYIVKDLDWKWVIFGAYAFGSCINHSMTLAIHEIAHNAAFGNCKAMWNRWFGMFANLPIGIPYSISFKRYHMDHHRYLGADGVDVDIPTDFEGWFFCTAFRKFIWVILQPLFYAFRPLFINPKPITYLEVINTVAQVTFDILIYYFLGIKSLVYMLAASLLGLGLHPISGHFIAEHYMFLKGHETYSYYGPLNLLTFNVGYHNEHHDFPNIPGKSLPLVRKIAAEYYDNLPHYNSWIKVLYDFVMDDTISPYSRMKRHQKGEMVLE
Chain of UniProt Q4LDG9 (Q4LDG9 whole entry, looked up): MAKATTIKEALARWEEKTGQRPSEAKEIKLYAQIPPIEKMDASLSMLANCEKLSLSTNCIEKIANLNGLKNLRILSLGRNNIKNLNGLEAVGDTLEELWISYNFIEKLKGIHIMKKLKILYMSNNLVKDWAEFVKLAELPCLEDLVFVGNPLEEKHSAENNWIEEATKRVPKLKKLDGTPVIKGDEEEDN
Chain of UniProt Q9NZJ5 (Q9NZJ5 whole entry, looked up): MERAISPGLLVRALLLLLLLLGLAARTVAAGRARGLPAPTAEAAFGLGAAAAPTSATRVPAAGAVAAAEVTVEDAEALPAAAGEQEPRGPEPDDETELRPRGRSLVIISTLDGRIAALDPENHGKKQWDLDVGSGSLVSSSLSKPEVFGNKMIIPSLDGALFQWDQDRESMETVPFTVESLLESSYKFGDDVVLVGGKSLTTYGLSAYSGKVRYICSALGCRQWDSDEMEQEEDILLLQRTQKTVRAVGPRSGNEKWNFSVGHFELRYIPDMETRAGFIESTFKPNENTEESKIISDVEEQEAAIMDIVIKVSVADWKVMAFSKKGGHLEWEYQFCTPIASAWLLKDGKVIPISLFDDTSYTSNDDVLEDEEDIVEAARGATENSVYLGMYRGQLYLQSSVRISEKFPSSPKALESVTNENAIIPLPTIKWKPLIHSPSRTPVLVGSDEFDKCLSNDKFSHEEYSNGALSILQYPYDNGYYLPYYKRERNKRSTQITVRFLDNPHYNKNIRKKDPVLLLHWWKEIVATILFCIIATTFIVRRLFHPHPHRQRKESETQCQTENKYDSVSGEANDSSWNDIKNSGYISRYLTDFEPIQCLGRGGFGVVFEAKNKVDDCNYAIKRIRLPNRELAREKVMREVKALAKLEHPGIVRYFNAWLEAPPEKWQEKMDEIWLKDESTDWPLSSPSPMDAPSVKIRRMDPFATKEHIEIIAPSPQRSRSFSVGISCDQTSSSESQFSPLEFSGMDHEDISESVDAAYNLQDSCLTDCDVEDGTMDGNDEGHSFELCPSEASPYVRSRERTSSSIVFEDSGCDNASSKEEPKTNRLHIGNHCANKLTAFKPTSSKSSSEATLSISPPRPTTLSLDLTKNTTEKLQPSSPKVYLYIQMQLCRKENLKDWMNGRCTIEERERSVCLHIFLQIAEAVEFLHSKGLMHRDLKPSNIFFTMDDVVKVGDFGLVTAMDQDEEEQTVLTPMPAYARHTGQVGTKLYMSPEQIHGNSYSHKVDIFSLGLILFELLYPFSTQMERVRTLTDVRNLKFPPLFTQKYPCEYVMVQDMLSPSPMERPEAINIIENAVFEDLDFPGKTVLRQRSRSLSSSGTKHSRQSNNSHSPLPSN
Chain of UniProt Q96RI0 (Q96RI0 whole entry, looked up): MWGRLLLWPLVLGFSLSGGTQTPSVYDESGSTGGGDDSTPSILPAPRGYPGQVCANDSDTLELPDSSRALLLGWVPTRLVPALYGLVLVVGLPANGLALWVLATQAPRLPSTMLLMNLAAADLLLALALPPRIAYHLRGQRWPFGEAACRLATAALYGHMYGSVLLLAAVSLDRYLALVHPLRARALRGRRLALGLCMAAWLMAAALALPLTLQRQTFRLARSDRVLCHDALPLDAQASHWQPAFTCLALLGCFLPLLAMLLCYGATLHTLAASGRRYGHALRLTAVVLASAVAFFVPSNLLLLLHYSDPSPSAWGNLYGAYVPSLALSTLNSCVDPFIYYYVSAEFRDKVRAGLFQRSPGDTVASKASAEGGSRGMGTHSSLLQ
Chain of UniProt P25774 (P25774 whole entry, looked up): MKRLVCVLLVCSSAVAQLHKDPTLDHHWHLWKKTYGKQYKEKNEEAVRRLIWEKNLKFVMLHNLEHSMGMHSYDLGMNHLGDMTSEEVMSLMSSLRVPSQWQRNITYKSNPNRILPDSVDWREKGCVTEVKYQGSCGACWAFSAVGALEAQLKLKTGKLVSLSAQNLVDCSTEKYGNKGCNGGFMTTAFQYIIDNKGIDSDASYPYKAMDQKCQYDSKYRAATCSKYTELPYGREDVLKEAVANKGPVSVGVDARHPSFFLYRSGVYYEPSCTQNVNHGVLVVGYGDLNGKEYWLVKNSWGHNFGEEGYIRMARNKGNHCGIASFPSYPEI
Chain of UniProt Q9Y6B2 (Q9Y6B2 whole entry, looked up): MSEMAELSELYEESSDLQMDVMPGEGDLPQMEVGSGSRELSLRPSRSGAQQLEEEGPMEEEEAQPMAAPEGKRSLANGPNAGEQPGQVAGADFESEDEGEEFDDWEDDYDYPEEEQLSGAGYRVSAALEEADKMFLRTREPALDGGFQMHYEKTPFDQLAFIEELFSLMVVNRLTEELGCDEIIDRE

Target EPHX2 (UniProt E5RI53) has a log2 fold change (Nexturastat A) of 0.029 and a log2 fold change (barasertib) of 0.094.
DDX46, A0A0C4DG89 was tested, and the log2 fold change (Nexturastat A) was 0.058 and the log2 fold change [1] was 0.149.
ENTPD7 (UniProt Q9NQZ7) showed a log2 fold change [2] of -0.033, a log2 fold change [3] of 0.012 and a log2 fold change [4] of 0.142. It also gave a log2 fold change (Nexturastat A) of 0.047, a log2 fold change [5] of -0.1 and a log2 fold change [1] of -0.068. It also gave a log2 fold change (givinostat) of 0 and a log2 fold change (barasertib) of -0.009.
Target EIF4G1 (UniProt Q04637) has a log2 fold change (vemurafenib) of -0.071.
EEF1D isoform 3 (UniProt P29692) showed a log2 fold change [1] of -0.674 and a log2 fold change (givinostat) of -0.236.
For EID1 (UniProt Q9Y6B2), the log2 fold change [2] was -0.047, the log2 fold change [3] was 0.019 and the log2 fold change (Nexturastat A) was 0.18. The log2 fold change [5] was -0.107, the log2 fold change [1] was 0.135 and the log2 fold change (givinostat) was -0.134.
With ERF (UniProt P50548) the log2 fold change [2] was -0.551, the log2 fold change (Nexturastat A) was 0.033 and the log2 fold change (givinostat) was -0.133.
FAM117B (UniProt Q6P1L5) showed a log2 fold change [6] of -0.035, a log2 fold change [4] of -0.126 and a log2 fold change (Nexturastat A) of 0.394. For the same target, the log2 fold change (vemurafenib) was 0.043 and the log2 fold change (givinostat) was 0.212.
DOP1A (UniProt Q5JWR5) was tested, and the log2 fold change (Nexturastat A) was 0.47 (active), the log2 fold change (vemurafenib) was 0.045 and the log2 fold change [1] was -0.166. For the same target, the log2 fold change (givinostat) was 0.057 and the log2 fold change (barasertib) was -0.047.
For DCAF12 (UniProt Q5T6F0), the log2 fold change [2] was -0.136 and the log2 fold change [1] was 0.08.
DPYSL2 (UniProt Q16555) showed a log2 fold change [2] of -0.056, a log2 fold change [3] of 0.03 and a log2 fold change [4] of 0.033. The log2 fold change (Nexturastat A) was -0.176, the log2 fold change (vemurafenib) was -0.056 and the log2 fold change [5] was -0.002. It also gave a log2 fold change [1] of -0.065, a log2 fold change (givinostat) of 0.03 and a log2 fold change (barasertib) of 0.
With FAM160A2 isoform 2 (UniProt Q8N612) the log2 fold change [6] was 0.134, the log2 fold change [4] was 0.016 and the log2 fold change (Nexturastat A) was -0.066. For the same target, the log2 fold change (vemurafenib) was -0.164, the log2 fold change [1] was -0.172 and the log2 fold change (barasertib) was 0.109.
For DERPC (UniProt P0CG12), the log2 fold change [6] was -0.052, the log2 fold change [4] was 0.005 and the log2 fold change (vemurafenib) was 0.07. The log2 fold change [1] was -0.029, the log2 fold change (givinostat) was 0.454 (active) and the log2 fold change (barasertib) was 0.012.
Target DCAF4 (UniProt Q8WV16) has a log2 fold change [2] of 0.03, a log2 fold change [6] of 0.072 and a log2 fold change (Nexturastat A) of -0.132. The log2 fold change [1] was -0.061.
Work on FAM193B (UniProt Q96PV7) yielded a log2 fold change [2] of -0.16, a log2 fold change [3] of -0.114 and a log2 fold change [4] of -0.034. It also gave a log2 fold change (Nexturastat A) of 0.054, a log2 fold change (vemurafenib) of -0.114 and a log2 fold change [5] of 0.005. For the same target, the log2 fold change (barasertib) was 0.045.
With ENTR1 (UniProt Q96C92) the log2 fold change [3] was -0.091, the log2 fold change (vemurafenib) was 0.06 and the log2 fold change [5] was -0.105. The log2 fold change (givinostat) was 0.062.
DNAJB1 (UniProt M0R128) was tested, and the log2 fold change (vemurafenib) was -0.002 and the log2 fold change (barasertib) was 0.135.
EHBP1 (UniProt Q8NDI1) was tested, and the log2 fold change [1] was -0.028.
In the case of DDB1 isoform 2 (UniProt Q16531), the log2 fold change [2] is reported as -0.144, the log2 fold change (Nexturastat A) is reported as -0.061 and the log2 fold change (barasertib) is reported as 0.116.
EIF3J isoform 2 (UniProt O75822) was tested, and the log2 fold change [2] was -0.1, the log2 fold change [3] was 0.032 and the log2 fold change [4] was -0.02. For the same target, the log2 fold change (Nexturastat A) was 0.048, the log2 fold change (vemurafenib) was -0.17 and the log2 fold change [5] was -0.062. The log2 fold change [1] was -0.613, the log2 fold change (givinostat) was -0.129 and the log2 fold change (barasertib) was -0.071.
In the case of EEF2K (UniProt O00418), the log2 fold change [6] is reported as 0.006, the log2 fold change [3] is reported as 0.043 and the log2 fold change (Nexturastat A) is reported as 0.201. The log2 fold change (vemurafenib) was 0.089, the log2 fold change [5] was 0.157 and the log2 fold change [1] was 0.15. The log2 fold change (givinostat) was -0.041.
Target CTNNBL1 (UniProt Q8WYA6) has a log2 fold change [3] of 0.185, a log2 fold change (vemurafenib) of -0.02 and a log2 fold change [5] of -0.166. The log2 fold change (barasertib) was 0.012.
With ELAC1 (UniProt Q9H777) the log2 fold change [2] was 0.003, the log2 fold change [3] was -0.051 and the log2 fold change [4] was -0.049. It also gave a log2 fold change (Nexturastat A) of 0.011, a log2 fold change (vemurafenib) of -0.017 and a log2 fold change [5] of 0.007. The log2 fold change (givinostat) was -0.023.
With DLK1 (UniProt P80370) the log2 fold change [4] was -0.033, the log2 fold change (Nexturastat A) was -0.003 and the log2 fold change (vemurafenib) was -0.026.
With EDRF1 (UniProt Q3B7T1) the log2 fold change [2] was -0.022, the log2 fold change [6] was 0.21 and the log2 fold change (Nexturastat A) was -0.042. It also gave a log2 fold change [1] of 0.019, a log2 fold change (givinostat) of 0.114 and a log2 fold change (barasertib) of -0.036.
F2RL3 (UniProt Q96RI0) showed a log2 fold change [6] of 0.032, a log2 fold change [3] of 0.053 and a log2 fold change (vemurafenib) of -0.156. It also gave a log2 fold change [5] of 0.035 and a log2 fold change (givinostat) of -0.06.
Target CTSS (UniProt P25774) has a log2 fold change [2] of 0.032, a log2 fold change [6] of -0.045 and a log2 fold change [4] of -0.068. It also gave a log2 fold change (vemurafenib) of -0.053.
In the case of ELOVL7 (UniProt A1L3X0), the log2 fold change (Nexturastat A) is reported as 0.016 and the log2 fold change (givinostat) is reported as 0.034.
With DEGS1 (UniProt O15121) the log2 fold change [2] was -0.088, the log2 fold change [3] was 0.003 and the log2 fold change (Nexturastat A) was -0.062. The log2 fold change (vemurafenib) was -0.185, the log2 fold change [5] was 0.033 and the log2 fold change [1] was -0.053. For the same target, the log2 fold change (givinostat) was -0.023 and the log2 fold change (barasertib) was -0.018.
DNAL1 (UniProt Q4LDG9) showed a log2 fold change [6] of 0.049, a log2 fold change [4] of 0.069 and a log2 fold change (Nexturastat A) of -0.135. It also gave a log2 fold change (vemurafenib) of 0.013 and a log2 fold change (barasertib) of 0.012.
EZH2 isoform 2 (UniProt Q15910) showed a log2 fold change [2] of 0.063, a log2 fold change [3] of 0.127 and a log2 fold change [4] of 0.149. The log2 fold change (Nexturastat A) was -0.173, the log2 fold change (vemurafenib) was 0.377 and the log2 fold change [5] was 0. For the same target, the log2 fold change [1] was 0.949 (active), the log2 fold change (givinostat) was 0.097 and the log2 fold change (barasertib) was 0.045.
In the case of EIF2AK3 (UniProt Q9NZJ5), the log2 fold change [3] is reported as 0.036, the log2 fold change [4] is reported as -0.043 and the log2 fold change (Nexturastat A) is reported as -0.595. For the same target, the log2 fold change [5] was -0.161, the log2 fold change [1] was 0.244 and the log2 fold change (givinostat) was 0.027. The log2 fold change (barasertib) was 0.151.
DHPS (UniProt M0R1T2) gave a log2 fold change [2] of 0.118 and a log2 fold change (barasertib) of 0.11.
DOLPP1 (UniProt Q86YN1) gave a log2 fold change [6] of 0.012, a log2 fold change [3] of -0.094 and a log2 fold change [4] of 0.026. It also gave a log2 fold change (vemurafenib) of -0.057, a log2 fold change [5] of -0.042 and a log2 fold change [1] of -0.018. For the same target, the log2 fold change (givinostat) was -0.027 and the log2 fold change (barasertib) was 0.057.
With DNAH10 (UniProt Q8IVF4) the log2 fold change [2] was -0.034, the log2 fold change [4] was -0.114 and the log2 fold change (Nexturastat A) was 0.434. It also gave a log2 fold change (vemurafenib) of -0.067, a log2 fold change [1] of -0.269 and a log2 fold change (givinostat) of 0.307. It also gave a log2 fold change (barasertib) of 0.014.
With FADS1 (UniProt F5GYH4) the log2 fold change [4] was -0.254, the log2 fold change (vemurafenib) was -0.052 and the log2 fold change (barasertib) was 0.024.
With CYP24A1 (UniProt Q07973) the log2 fold change [6] was 0.051, the log2 fold change [3] was -0.039 and the log2 fold change [4] was -0.306. The log2 fold change (vemurafenib) was -0.198, the log2 fold change [5] was -0.057 and the log2 fold change [1] was -0.183. The log2 fold change (givinostat) was 0.233 and the log2 fold change (barasertib) was -0.146.
DENND1A isoform 6 (UniProt Q8TEH3) was tested, and the log2 fold change [3] was 0.025, the log2 fold change [4] was -0.009 and the log2 fold change (vemurafenib) was -0.119. The log2 fold change [5] was 0.114 and the log2 fold change (barasertib) was 0.293.
